PubChem BioAssay (EPA / NIEHS)
Results filed as inconclusive are left out. The source made the active and inactive calls. Rule for the calls, unless noted: active = hit-call score of the fitted dose curve at least 0.9, where 1 is the maximum; inconclusive = response in the unintended direction; inactive = score below 0.9.

Assays:
[1] = CCTE_Deisenroth_AIME_96WELL_CTox_Active: Cytotoxicity Assessment (CTOX) in CCTE's 96-well Estrogen Receptor Transactivation Assay with AIME metabolic competence (metabolism positive), Deisenroth Lab (AID 2284028)
Method in brief: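 Chemicals (0.002–200 uM) were first incubated 2 h with alginate-immobilized phenobarbital/beta-naphthoflavone-induced male rat liver S9; conditioned medium then went onto VM7Luc4E2 cells for 24 h, with viability read by protease-substrate fluorescence, fitted bidirectionally.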

[2] = CCTE_Deisenroth_AIME_96WELL_CTox_Inactive: Cytotoxicity Assessment (CTOX) in CCTE's 96-well Estrogen Receptor Transactivation Assay without AIME metabolic competence (metabolism negative), Deisenroth Lab (AID 2284029)
Method in brief: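 Chemicals (0.002 - 200 uM, 10 points) incubated 2 h with alginate-water microspheres (no S9), then medium moved onto VM7Luc4E2 cells for 24 h. Viability by protease-substrate cleavage to fluorescent probe; bidirectional fitting.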

[3] = CCTE_Shafer_MEA_dev_firing_rate_mean: CCTE's Neural Network Formation Assay for Mean Firing Rate, Shafer Lab (AID 2284031; active = hit-call score of the fitted dose curve at least 0.9, where 1 is the maximum; inactive = score below 0.9)
Method in brief: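 Rat primary cortical neurons were seeded on multielectrode arrays and treated from plating through day 12, with redosing at each feed. Spontaneous spiking was recorded four times; mean firing rate AUC was fitted downward against DMSO.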

[4] = CCTE_Shafer_MEA_dev_per_burst_spike_percent: CCTE's Neural Network Formation Assay for Percent of Spikes in a Burst, Shafer Lab (AID 2284032; active = hit-call score of the fitted dose curve at least 0.9, where 1 is the maximum; inactive = score below 0.9)
Method in brief: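 Rat primary cortical neurons on 16-electrode MEA wells, dosed from plating day 0 for 12 days with renewal on DIV 5 and 9; spikes-in-bursts percentage averaged over bursting electrodes, collapsed as AUC across days 5, 7, 9, 12; loss direction versus DMSO.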

[5] = CCTE_Shafer_MEA_dev_active_electrodes_number: CCTE's Neural Network Formation Assay for Number of Active Electrodes, Shafer Lab (AID 2284040)
Method in brief: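 Primary rat cortical neurons on 16-electrode MEA wells, exposed from day 0 through day 12 with compound renewed at DIV 5 and 9 feeds. Active electrodes (mean firing ≥5 spikes/min) counted at DIV 5, 7, 9, 12; trapezoidal AUC across days, loss-of-signal versus DMSO.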

[6] = CCTE_Shafer_MEA_dev_burst_rate: CCTE's Neural Network Formation Assay for Burst Rate, Shafer Lab (AID 2284042; active = hit-call score of the fitted dose curve at least 0.9, where 1 is the maximum; inactive = score below 0.9)
Method in brief: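 Developmental network assay measuring how 12-day exposure of rat cortical neuron cultures alters bursting on extracellular MEA recordings. Values are AUC of well-mean burst rate across four recording days, relative to DMSO vehicle.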

[7] = CCTE_Shafer_MEA_dev_bursting_electrodes_number: CCTE's Neural Network Formation Assay for Number of Bursting Electrodes, Shafer Lab (AID 2284043)
Method in brief: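 Read-out is the per-well number of electrodes bursting at least once every 2 minutes, recorded on days 5, 7, 9 and 12 and collapsed by trapezoidal area under the curve. Cultures were primary rat cortical neurons on MEA plates, treated continuously from plating.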

[8] = CCTE_Shafer_MEA_dev_per_burst_interspike_interval: CCTE's Neural Network Formation Assay for Burst Interspike Interval, Shafer Lab (AID 2284044; active = hit-call score of the fitted dose curve at least 0.9, where 1 is the maximum; inactive = score below 0.9;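 note: mean spike spacing inside bursts as AUC over recordings on days 5 7 9 12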)
Method in brief: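 Rat cortical primary cultures, 16 electrodes/well; compound from plating, renewed with full media change DIV 5 and 9. Spikes via adaptive detector; per-burst ISI well-mean over active bursting electrodes; AUC of DIV 5/7/9/12 recordings; loss-direction fit vs DMSO.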

[9] = CCTE_Shafer_MEA_dev_burst_duration_mean: CCTE's Neural Network Formation Assay for Mean Burst Duration, Shafer Lab (AID 2284045; active = hit-call score of the fitted dose curve at least 0.9, where 1 is the maximum; inactive = score below 0.9)
Method in brief: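 Read-out: average first-to-last-spike interval within single-electrode bursts, averaged over bursting electrodes per well, then summarised as area under the curve across days 5, 7, 9 and 12. Developing rat cortical networks were exposed from day 0.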

[10] = CCTE_Shafer_MEA_dev_interburst_interval_mean: CCTE's Neural Network Formation Assay for Mean Interburst Interval, Shafer Lab (AID 2284046; active = hit-call score of the fitted dose curve at least 0.9, where 1 is the maximum; inactive = score below 0.9;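 note: well-mean interburst interval of bursting electrodes as AUC over four recording days; curve fitted for decrease in interburst interval relative to DMSO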)
Method in brief: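 Network formation assay in primary rat cortical cultures, exposed from DIV 0 to 12. Mean interburst interval per well, integrated as AUC over four recordings.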

[11] = CCTE_Shafer_MEA_dev_inter_network_spike_interval_mean: CCTE's Neural Network Formation Assay for Mean Inter-network Spike Interval, Shafer Lab (AID 2284047; active = hit-call score of the fitted dose curve at least 0.9, where 1 is the maximum; inactive = score below 0.9)
Method in brief: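 Compound was given at plating to primary rat cortical neurons and renewed with full medium changes on DIV 5 and 9. Extracellular activity was recorded on days 5, 7, 9, 12; AUC values were fitted for loss relative to DMSO control.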

[12] = CCTE_Shafer_MEA_dev_network_spike_number: CCTE's Neural Network Formation Assay for Number of Network Spikes, Shafer Lab (AID 2284048; active = hit-call score of the fitted dose curve at least 0.9, where 1 is the maximum; inactive = score below 0.9;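 note: synchronized bursts across electrodes counted on days 5 7 9 12 and integrated as AUC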)
Method in brief: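 Developing networks of primary rat cortical neurons are treated over 12 days starting at plating, with media and compound fully replaced on DIV 5 and 9. Network spike counts from four recording days are integrated as trapezoidal AUC.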

[13] = CCTE_Shafer_MEA_dev_network_spike_peak: CCTE's Neural Network Formation Assay for Mean Number of Electrodes in Network Spike, Shafer Lab (AID 2284049; active = hit-call score of the fitted dose curve at least 0.9, where 1 is the maximum; inactive = score below 0.9)
Method in brief: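 Rat cortical primary culture, 1.5 x 10^5 cells/well, 48-well MEA (16 electrodes/well). Dosing day 0 through DIV 12, full media/compound exchange DIV 5, 9. AxIS adaptive spike detection; AUC over days 5/7/9/12; loss-of-signal vs DMSO.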

[14] = CCTE_Shafer_MEA_dev_spike_duration_mean: CCTE's Neural Network Formation Assay for Mean Spike Duration, Shafer Lab (AID 2284051; active = hit-call score of the fitted dose curve at least 0.9, where 1 is the maximum; inactive = score below 0.9;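 note: mean network spike duration pooled as area under curve over DIV 5 to 12 recordings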)
Method in brief: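 With DMSO as baseline, loss of mean network spike duration was scored from extracellular recordings of rat cortical neurons on MEA plates. Exposure spanned plating to DIV 12; the four recording days were collapsed into one AUC value.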

[15] = CCTE_Shafer_MEA_dev_network_spike_duration_std: CCTE's Neural Network Formation Assay for Standard Deviation of Network Spike Duration, Shafer Lab (AID 2284052; active = hit-call score of the fitted dose curve at least 0.9, where 1 is the maximum; inactive = score below 0.9;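 note: area under curve of spike duration SD across recording days 5 to 12; hits are decreases in network spike duration SD versus DMSO vehicle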)
Method in brief: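 Developing networks of rat cortical neurons were exposed over twelve days in vitro on 48-well MEA plates. Trapezoidal AUC of recordings (DIV 5–12) was analysed for signal loss relative to DMSO vehicle.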

[16] = CCTE_Shafer_MEA_dev_per_network_spike_spike_number_mean: CCTE's Neural Network Formation Assay for Mean Number of Spikes in a Network Spike, Shafer Lab (AID 2284053; active = hit-call score of the fitted dose curve at least 0.9, where 1 is the maximum; inactive = score below 0.9)
Method in brief: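 First, rat cortical cells (1.5 x 10^5/well) were seeded onto MEA wells; second, dosing began at plating and was refreshed on DIV 5 and 9; finally, network-spike spike counts across DIV 5–12 were summarized as AUC.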

[17] = CCTE_Shafer_MEA_dev_per_network_spike_spike_percent: CCTE's Neural Network Formation Assay for Percent of Spikes in a Network Spike, Shafer Lab (AID 2284054; active = hit-call score of the fitted dose curve at least 0.9, where 1 is the maximum; inactive = score below 0.9)
Method in brief: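 Rat primary cortical cultures, 1.5 x 10^5 cells/well on MEA. Continuous compound exposure d0–12, medium/compound renewed DIV 5, 9. Network-spike spike % (0.05 s peak window), AUC over 4 recordings, DMSO baseline.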

[18] = CCTE_Shafer_MEA_dev_LDH: CCTE's Lactate Dehydrogenase Assay for Cytotoxicity in the Neural Network Formation Assay, Shafer Lab (AID 2284068);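 note: exposure for twelve days from plating with re-dosing on DIV 5 and 9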
Method in brief: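 Developing rat cortical networks on MEA plates are exposed to compound for 12 days from plating. LDH activity is measured spectrophotometrically, with DMSO as baseline.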

[19] = CCTE_Shafer_MEA_dev_AB: CCTE's Alamar Blue Assay for Cytotoxicity in the Neural Network Formation Assay, Shafer Lab (AID 2284083);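 note: resazurin reduction fluorescence as viability of cultured neurons; twelve days of exposure from plating with re-dosing on DIV 5 and 9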
Method in brief: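 Cytotoxicity companion to the developmental MEA: primary rat cortical neurons, 12-day exposure starting day 0, compound refreshed DIV 5 and 9; resazurin fluorescence, fitted against DMSO vehicle.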

[20] = CCTE_Shafer_MEA_dev_mutual_information_norm: CCTE's Neural Network Formation Assay for Mutual Information Normalization, Shafer Lab (AID 2284091; active = hit-call score of the fitted dose curve at least 0.9, where 1 is the maximum; inactive = score below 0.9)
Method in brief: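 Developing rat cortical networks on 16-electrode MEA wells are treated throughout formation (DIV 0–12). Shared electrode information is recorded four times, converted to area-under-curve, and fitted for decreases against DMSO vehicle.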

[21] = CCTE_Shafer_MEA_dev_correlation_coefficient_mean: CCTE's Neural Network Formation Assay for Mean Correlation Coefficient, Shafer Lab (AID 2284093; active = hit-call score of the fitted dose curve at least 0.9, where 1 is the maximum; inactive = score below 0.9)
Method in brief: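 Extracellular firing from rat cortical networks on 48-well MEAs, DMSO-referenced, negative fitting direction. Compound present from plating to DIV12; mean pairwise correlation per well integrated over DIV5–12 recordings by trapezoidal AUC.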

[22] = target: Cellular tumor antigen p53 (Homo sapiens) (UniProt P04637); experiment: TOX21_p53_BLA_p5_ratio: Tox21 HCT-116 p53 Agonism Beta-lactamase Assay, Ratio, Phase 5 (AID 2283599)
Method in brief: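 Beta-lactamase reporter ratio (blue 460 nm over green 530 nm, 405 nm excitation) after 2 h CCF4-AM loading, in HCT-116 cells exposed 16 h at 37 C to compounds pinned at 217-fold dilution. Increases relative to DMSO baseline scored.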

[23] = TOX21_p53_BLA_p5_viability: Viability Assessment in the Tox21 HCT-116 p53 Agonism Beta-lactamase Assay, Phase 5 (AID 2283600)
Method in brief: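 Cells were plated at 4000/well, rested 5 h at 37C, then given compounds in DMSO (217-fold dilution) for 16 h at 37C, 5% CO2. Following the CCF4-AM beta-lactamase read, CellTiter-Glo was added and luminescence was read after 30 min at room temperature.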

[24] = target: Cellular tumor antigen p53 (Homo sapiens) (UniProt P04637); experiment: TOX21_p53_BLA_p4_ratio: Tox21 HCT-116 p53 Agonism Beta-lactamase Assay, Ratio, Phase 4 (AID 2283601)
Method in brief: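 Signal is the blue/green (460nm/530nm) ratio of cleaved versus uncleaved CCF4-AM substrate, read after 2 h substrate loading. Cells were HCT116 carrying the p53-responsive beta-lactamase reporter, dosed 16 h at 37C, 5% CO2; CellTiter-Glo measured in parallel.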

Measured: outcome

Sequence of Cellular tumor antigen p53 (Homo sapiens) (P04637 whole entry, looked up): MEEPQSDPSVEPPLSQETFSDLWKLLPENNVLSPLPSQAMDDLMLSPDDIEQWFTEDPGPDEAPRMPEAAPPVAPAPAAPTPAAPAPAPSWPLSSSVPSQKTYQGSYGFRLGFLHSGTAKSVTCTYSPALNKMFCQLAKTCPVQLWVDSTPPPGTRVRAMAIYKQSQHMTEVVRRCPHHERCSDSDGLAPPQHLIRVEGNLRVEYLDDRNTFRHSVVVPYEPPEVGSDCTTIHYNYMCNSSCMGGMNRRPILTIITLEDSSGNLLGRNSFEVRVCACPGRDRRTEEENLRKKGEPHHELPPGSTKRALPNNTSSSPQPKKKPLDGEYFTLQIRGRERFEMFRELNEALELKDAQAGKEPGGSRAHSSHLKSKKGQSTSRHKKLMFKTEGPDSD

c1ccc2c(c1)ccc1c3ccccc3ccc21
inactive: [1] | [2] | [3] | [4] | [5] | [6] | [7] | [8] | [9] | [10] | [11] | [12] | [13] | [14] | [15] | [16] | [17] | [18] | [19] | [20] | [21]

CCC1NC(=O)c2cc(S(N)(=O)=O)c(Cl)cc2N1 (centres undefined)
inactive: [22] | [23] | [24]

CC(C)CCC[C@@H](C)[C@H]1CC(=O)C2=C3CC[C@H]4C[C@@H](O)CC[C@]4(C)[C@H]3CC[C@@]21C
inactive: [22] | [23] | [24]

CC(C)N(C)C
inactive: [22] | [23]

CCCCC/C=C\C/C=C\CCCCCCCC(=O)NC(C)c1ccccc1 (centres undefined)
inactive: [22] | [24]

CCOC(=O)Nc1ccc2c(c1)N(C(=O)CN(C)C)c1ccccc1CC2
inactive: [23]

c1ccc2c(CCC3CCNCC3)c[nH]c2c1
inactive: [22] | [23] | [24]

CCN(CC)CCn1c(=O)c(Cc2ccc(OC)cc2)nc2ccccc21
inactive: [23]

Cc1ccnc(NS(=O)(=O)c2ccc(N)cc2)n1
inactive: [22] | [23] | [24]
